According to the supplement of paper PMC3334620:
Whole data set: some 33,000 sequences, median “E-score (-0.5 to 0.5)” near -0.032, cut for the highest 2% near 0.36. Shown is part of a subset that was picked to be rich in the highest values.

These sequences were tested against T1, Sko1 (UniProt Q02100) (assay: PBM E-score (8-mer binding enrichment) (E-score (-0.5 to 0.5)); higher = stronger / more preferred TF binding). Conditions: protein concentration: 200 nM; construct: GST-full length.
T1 sequence: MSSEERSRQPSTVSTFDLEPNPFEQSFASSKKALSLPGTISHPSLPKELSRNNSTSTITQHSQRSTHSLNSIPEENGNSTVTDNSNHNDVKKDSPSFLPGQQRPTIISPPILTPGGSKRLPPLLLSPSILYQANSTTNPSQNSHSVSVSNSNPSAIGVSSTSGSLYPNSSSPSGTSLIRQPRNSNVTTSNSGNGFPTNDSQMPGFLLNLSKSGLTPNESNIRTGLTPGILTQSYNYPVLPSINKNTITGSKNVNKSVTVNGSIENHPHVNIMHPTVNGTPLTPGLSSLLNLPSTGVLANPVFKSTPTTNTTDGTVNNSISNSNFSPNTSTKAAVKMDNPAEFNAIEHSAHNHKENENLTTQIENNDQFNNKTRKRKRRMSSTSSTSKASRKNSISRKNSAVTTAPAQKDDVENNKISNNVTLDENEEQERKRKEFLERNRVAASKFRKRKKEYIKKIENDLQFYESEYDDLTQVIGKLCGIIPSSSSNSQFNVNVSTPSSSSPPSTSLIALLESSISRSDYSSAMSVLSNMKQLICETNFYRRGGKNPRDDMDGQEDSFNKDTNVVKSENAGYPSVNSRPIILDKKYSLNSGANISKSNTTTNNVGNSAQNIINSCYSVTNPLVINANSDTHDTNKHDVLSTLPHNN
Method: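 Universal 'all 10-mer' protein binding microarrays (Agilent AMADID 015681) probed with GST-tagged S. cerevisiae TFs (full-length or DBD) made by in vitro transcription/translation (PURExpress), about 100-200 nM. Bound TF was detected with fluorescent anti-GST. Each ungapped 8-mer (which stands for itself and its reverse complement) is scored by the PBM enrichment score (E-score), a modified Wilcoxon-Mann-Whitney statistic from -0.5 to +0.5, computed with the Universal PBM Analysis Suite. Scale: above 0.35 generally sequence-specific binding.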

Sequence	PBM E-score
AGACATAA	0.0234
AAATGGTG	0.0316
CAACAGTA	-0.0581
ATTATGAC	0.349
ATGACATC	0.44
TTACATAA	0.407
AACGGAGT	-0.09
TAGGATGA	0.136
CAGACGTA	0.387
ACGTATCT	0.419
AGACAGTA	0.0897
GGGTGAAC	-0.114
AATGCCCT	-0.205
GGACGAAA	-0.0622
CCAAGTGC	-0.285
CACGTATG	0.426
AAACGTTA	0.3
CTCGTATC	0.0593
ACGTCTGG	0.331
CCACGTAC	0.374
ACGTATGA	0.473
CAACGTAA	0.447
AAATCTCG	0.014
AATTACAC	0.0946
CTCTGATA	0.0155

Sequence	PBM E-score
GGTGGCAA	-0.169
AGTCGTCC	-0.114
AGAGGTAG	-0.178
AAATTCTG	0.052
AACGTGAC	0.277
CGTGGGAA	0.00507
CTTAAGCA	-0.0027
AAGTCACA	0.0509
GACGTAAA	0.456
AATTACGT	0.492
AACGAGTG	0.0243
CCGACGAA	0.144
CCGTAATA	0.288
CGTCAGAG	0.429
CTAGGGTA	-0.161
CCTAATCC	-0.11
ACCGTCAG	-0.0341
CGACGCCA	0.174
CATCGCCG	-0.137
CACTTACC	0.109
CCGACGTC	0.309
ACCCGCGG	-0.0735
ACGTATAA	0.457
AGTGCTGG	-0.111
AGGGTTGG	0.0955

Sequence	PBM E-score
AACAGAGG	-0.205
ACAACGGA	0.00163
GTGTCCCA	-0.0921
ACTTGAAA	0.0359
CGACGTTA	0.337
CTTCCTGC	-0.256
GATACGCA	0.351
ACGTGTTC	0.36
CTCGTACC	0.123
GACACGCC	0.0381
ATTCACGG	0.095
TGTCGTAA	0.412
ATGAAGGA	0.0878
AGGTGACC	-0.0978
CGCTTAAA	0.0298
GCCTGATA	-0.0647
ACATAGGG	-0.181
GCAACCCC	-0.249
GGCGTAGA	0.118
CTCACGTA	0.356
CCCCAGCA	-0.157
TCATTTCA	0.181
GCTCGTCA	0.351
GGAAAACC	-0.128
AACGTAAG	0.397

Sequence	PBM E-score
AGTGACAC	0.191
AAAGGGGT	-0.26
CAGCACCG	-0.198
AGTCATGA	0.0664
AGTTGCAA	0.219
CGCTAGCG	-0.26
GTACATAA	0.306
AATACGAG	0.244
AGATATTC	0.0644
GGAACTAA	-0.0195
ATGTGAGC	-0.00412
CGTATATC	0.319
ATTCTAGG	0.0401
AGTACGAA	0.312
CAGCGAGG	-0.233
GAGTCATA	0.122
ACGTCAAT	0.46
CGTAATGC	0.454
TATGAGCA	0.00789
CATACGTC	0.466
GTGTAAGA	0.0148
ATTACATA	0.386
ACGCAACC	0.379
CACATCAC	0.154
CATGACGC	0.465

Sequence	PBM E-score
CGAGCACG	0.0337
GTGCGTGA	0.274
AAAAATCC	-0.162
CCTCACCC	-0.148
CAATTACC	0.156
CTCGCAAG	0.0771
TACGAATA	0.383
GAGGTAAC	0.0793
AGCGTATG	-0.0197
TTACAGAA	-0.0258
AATGACAG	0.0139
ACGACGTC	0.367
ATAGAAAG	-0.115
ATTCAAGC	0.106
CCCGGGTC	-0.204
ACCTGGCT	-0.232
CTCACGCA	0.28
CACGCATA	0.0358
CAACCCAC	0.011
CCGTGTAG	-0.181
ACGTACAG	0.415
AGCCGGAG	0.0107
GCGTTTTA	0.125
ACGTAGAT	0.452
AATCTGCC	-0.0515

Sequence	PBM E-score
AATAATCT	0.125
ACTTTACG	0.379
ATTCGTCG	0.22
TCAGAGAA	0.00926
ATTGGCAA	0.134
TAGTTACA	0.0798
AGGCTGCC	-0.341
CGTCAAAA	0.36
CCTCGGCG	-0.0614
CAAACCTG	-0.0692
CTTACATC	0.202
TATTACGA	0.414
ATGTGTGC	-0.0761
AGCCGAAT	-0.104
CGTATGAG	0.267
CCTCGTCC	-0.209
AGACGAAA	0.199
CCCCACGG	-0.22
ATAACCAT	0.057
ATGTCACG	0.325
ATGACGGC	0.285
CAATGATC	0.0721
ATATAGAG	-0.151
ACGAGTCC	-0.0325
CATGACTC	-0.0516

Sequence	PBM E-score
AGCGCCGC	-0.199
CGAGCAAG	-0.129
ACGTTCGG	0.0529
ATGACATA	0.437
ATACGTAG	0.471
ATGCGTAA	0.437
ACGTACGG	0.38
GCACCCGC	-0.0958
CGTATGAA	0.361
ACCTATCT	-0.0547
ATAATACC	0.138
AACTTACA	0.0844
CGTCATAC	0.486
CGAGCCTC	-0.324
CGTAACTC	0.331
CGAAAAGA	0.163
CATTACGC	0.409
AACGTCAC	0.471
CGCGTAGA	0.0669
ACCTGTGA	0.115
AGTCTTAA	-0.164
GGTAGATA	0.0735
